The values that follow come from PubChem BioAssay (EPA / NIEHS).

Read-out in experiment [1]: organic anion transporter (SLCO1B1), SLCO1B1 (gene 10599)
The experiment can be described thus: CLD_SLCO1B1_24hr: CellzDirect (CLD) Gene Expression Assay for organic anion transporter (SLCO1B1) at 24 hours (AID 2283690). The method, boiled down: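 Primary human hepatocytes (two donor preparations) dosed daily for two days with chemicals at multiple concentrations, 0.2% DMSO vehicle. SLCO1B1 mRNA at 24 h measured by qNPA chemiluminescence; induction fitted relative to DMSO.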

Read-out in experiment [2]: alkyl and aryl transferase (GSTA2), GSTA2 (gene 2939)
Nature of the experiment: CLD_GSTA2_24hr: CellzDirect (CLD) Gene Expression Assay for alkyl and aryl transferase (GSTA2) at 24 hours (AID 2283693). The method, boiled down:
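Primary human hepatocytes (two donor preparations) dosed daily for two days with chemicals at multiple concentrations (vehicle 0.2% DMSO); GSTA2 mRNA at 24 h measured by qNPA chemiluminescence, gain-of-signal versus DMSO.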

Read-out in experiment [3]: sulfotransferase (SULT2A), SULT2A1 (gene 6822)
The experiment can be described thus: CLD_SULT2A_24hr: CellzDirect (CLD) Gene Expression Assay for sulfotransferase (SULT2A) at 24 hours (AID 2283694).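 For AC50: potency for increased SULT2A1 mRNA level as induction over DMSO baseline.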 The method, boiled down: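 Primary human hepatocytes from two donor preparations were dosed daily with fresh solutions, vehicle 0.2% DMSO. At 24 h, lysates went to quantitative nuclease protection (qNPA) with S1 digestion and chemiluminescent readout. Cytotoxicity was annotated from phase-contrast morphology.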

Read-out in experiment [4]: ABC Transporter (ABCB1), ABCB1 (gene 5243)
Nature of the experiment: CLD_ABCB1_48hr: CellzDirect (CLD) Gene Expression Assay for ABC Transporter (ABCB1) at 48 hours (AID 2283695). The method, boiled down: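 Primary human hepatocytes from two donor preparations dosed daily on two consecutive days with 0.2% DMSO vehicle. Harvest at 48 h. ABCB1 mRNA quantified by qNPA with chemiluminescence and fitted for gain of signal versus DMSO.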

Read-out in experiment [5]: Cytochrome P450 2B6 (Homo sapiens) (UniProt P20813)
Nature of the experiment: CLD_CYP2B6_48hr: CellzDirect (CLD) Gene Expression Assay for xenobiotic metabolism (CYP2B6) at 48 hours (AID 2283699).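 Note: actives raise transcript level above DMSO so potency reflects induction.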 The method, boiled down: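 Primary human hepatocytes dosed daily for two days over multiple concentrations, 0.2% DMSO vehicle; CYP2B6 mRNA quantified at 48 h by qNPA chemiluminescence. Induction fitted as gain of signal versus DMSO; cytotoxicity annotated by morphology.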

Read-out in experiment [6]: Broad substrate specificity ATP-binding cassette transporter ABCG2 (Homo sapiens) (UniProt Q9UNQ0)
The experiment can be described thus: CLD_ABCG2_48hr: CellzDirect (CLD) Gene Expression Assay for ABC Transporter (ABCG2) at 48 hours (AID 2283704). The method, boiled down: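 Primary human hepatocytes from two donors, dosed daily for 2 days, 0.2% DMSO vehicle, several concentrations. ABCG2 mRNA at 48 h by qNPA chemiluminescence, gain fitted versus DMSO; cytotoxicity flagged by morphology.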

Read-out in experiment [7]: Glyceraldehyde-3-phosphate dehydrogenase (Homo sapiens) (UniProt P04406)
The experiment can be described thus: CLD_GAPDH_48hr: CellzDirect (CLD) Gene Expression Assay for Baseline Control (Glyceraldehyde 3-phosphate dehydrogenase) at 48 hours (AID 2283706).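 Note: active means higher GAPDH mRNA than DMSO vehicle.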 The method, boiled down: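 Primary human hepatocytes dosed daily for two days with fresh chemical at multiple concentrations, 0.2% DMSO vehicle; GAPDH mRNA measured at 48 h by quantitative nuclease protection assay with chemiluminescence, fitted upward relative to DMSO as background control.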

Read-out in experiment [8]: alkyl and aryl transferase (GSTA2), GSTA2 (gene 2939)
The experiment can be described thus: CLD_GSTA2_48hr: CellzDirect (CLD) Gene Expression Assay for alkyl and aryl transferase (GSTA2) at 48 hours (AID 2283708).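 Note: active means mRNA induction above DMSO vehicle baseline.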 The method, boiled down:
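Primary human hepatocytes dosed daily for two days (0.2% DMSO vehicle), harvested at 48 h. GSTA2 mRNA induction measured by quantitative nuclease protection assay with chemiluminescent imaging, fitted for gain of signal relative to DMSO.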

Read-out in experiment [9]: glucuronosyltransferase (UGT1A1), UGT1A1 (gene 54658)
The experiment can be described thus: CLD_UGT1A1_48hr: CellzDirect (CLD) Gene Expression Assay for glucuronosyltransferase (UGT1A1) at 48 hours (AID 2283709).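 Note: actives increase expression relative to DMSO so potency refers to induction.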 The procedure, abridged: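 Human primary hepatocytes dosed daily for two days (0.2% DMSO vehicle), harvested at 48 h. UGT1A1 mRNA induction measured by quantitative nuclease protection assay with chemiluminescence; gain of signal versus DMSO; cytotoxicity flagged from morphology.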

Experiment [10] can be described thus: STM_H9_CystineISnorm_perc: Stemina devTOX quickPredict H9 human embryonic stem cell (hESC)-based Assay for Cystine (CYSS) Metabolite Biomarker, Normalized (AID 2283713; active = hit-call score of the fitted dose curve at least 0.9, where 1 is the maximum; inactive = score below 0.9). The method, boiled down: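 H9 hESC, pluripotent; compound 72h, re-dosed q24h with medium change. Last-24h medium → 40% acetonitrile deproteinization → UPLC-HRMS. CYSS area / C13-CYSS standard, then % of 0.1% DMSO median.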

The nature of experiment [11]: STM_H9_OrnCyssISnorm_ratio: Stemina devTOX quickPredict H9 human embryonic stem cell (hESC)-based Assay for Ornithine (ORN):Cystine (CYSS) Ratio (AID 2283714). The procedure, abridged:
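Steps: H9 hESCs in pluripotent state dosed 72h, medium plus compound renewed every 24h; conditioned medium from the final 24h deproteinized in 40% acetonitrile; ORN and CYSS quantified by UPLC-HRMS with C13 spike-ins; ratio relative to vehicle.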

Read-out in experiment [12]: glucuronosyltransferase (UGT1A1), UGT1A1 (gene 54658)
Nature of the experiment: CLD_UGT1A1_24hr: CellzDirect (CLD) Gene Expression Assay for glucuronosyltransferase (UGT1A1) at 24 hours (AID 2283696). The method, boiled down: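 Primary human hepatocytes from two donor preparations were dosed (0.2% DMSO vehicle) and harvested at 24 h; UGT1A1 mRNA induction was quantified by chemiluminescent qNPA, fitted as gain relative to DMSO.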

Read-out in experiment [13]: xenobiotic metabolism (CYP1A2), CYP1A2 (gene 1544)
The experiment can be described thus: CLD_CYP1A2_48hr: CellzDirect (CLD) Gene Expression Assay for xenobiotic metabolism (CYP1A2) at 48 hours (AID 2283703). The procedure, abridged: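 Primary human hepatocytes from two donor preparations were dosed daily for two days at multiple concentrations in 0.2% DMSO vehicle. CYP1A2 mRNA was measured at 48 hours by chemiluminescent quantitative nuclease protection assay, with gain of signal fitted versus DMSO and cytotoxicity annotated from morphology.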

Read-out in experiment [14]: sulfotransferase (SULT2A), SULT2A1 (gene 6822)
Nature of the experiment: CLD_SULT2A_48hr: CellzDirect (CLD) Gene Expression Assay for sulfotransferase (SULT2A) at 48 hours (AID 2283710).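 Note: hits raise SULT2A1 transcript above the 0.2% DMSO vehicle baseline.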 The procedure, abridged:
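Primary human hepatocytes (two donor preparations) dosed daily for two days with chemicals at multiple concentrations, vehicle 0.2% DMSO; SULT2A1 mRNA induction at 48 h by quantitative nuclease protection assay, chemiluminescent read-out, fitted for gain of signal versus DMSO.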

Experiment [15] in a line: STM_H9_OrnithineISnorm_perc: Stemina devTOX quickPredict H9 human embryonic stem cell (hESC)-based Assay for Ornithine (ORN) Metabolite Biomarker, Normalized (AID 2283712; active = hit-call score of the fitted dose curve at least 0.9, where 1 is the maximum; inactive = score below 0.9;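 note: ornithine released into spent medium during last day measured by mass spectrometry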). The method, boiled down:
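H9 human embryonic stem cells kept pluripotent receive test chemical over 72 h, refreshed daily by media exchange. Media from the closing 24 h is deproteinized and analysed by UPLC-HRMS on an amide column; ornithine signal is scaled to labelled standard and vehicle.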

Read-out in experiment [16]: organic anion transporter (SLCO1B1), SLCO1B1 (gene 10599)
Nature of the experiment: CLD_SLCO1B1_48hr: CellzDirect (CLD) Gene Expression Assay for organic anion transporter (SLCO1B1) at 48 hours (AID 2283707). The method, boiled down: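 Primary human hepatocytes from two donor preparations dosed daily for two days with multiple concentrations, 0.2% DMSO vehicle. SLCO1B1 mRNA at 48 h by quantitative nuclease protection assay, chemiluminescence; gain-of-signal fitted versus DMSO.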

Experiment [17] can be described thus: CEETOX_H295R_MTT_cell_viability: Viability Assessment in the CeeTox HT-H295R MTT Assay (AID 2283718; active = hit-call score of the fitted dose curve at least 0.9, where 1 is the maximum; inactive = score below 0.9). The method, boiled down: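 MTT reduction (0.5 mg/ml, 4 h at 37 C; absorbance at 570 and 650 nm) gave viability as background-corrected percent change versus controls. H295R cells had 48 h forskolin (10 uM) prestimulation, then 48 h chemical exposure at 0.1% DMSO.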

Read-out in experiment [18]: xenobiotic metabolism (CYP1A1), CYP1A1 (gene 1543)
Nature of the experiment: CLD_CYP1A1_48hr: CellzDirect (CLD) Gene Expression Assay for xenobiotic metabolism (CYP1A1) at 48 hours (AID 2283705). The procedure, abridged: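 Primary human hepatocytes from two donors dosed daily for two days at multiple concentrations, 0.2% DMSO vehicle; CYP1A1 mRNA induction at 48 h by qNPA chemiluminescence. Cytotoxicity noted by phase-contrast morphology.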

Read-out in experiment [19]: Cytochrome P450 3A4 (Homo sapiens) (UniProt P08684)
Nature of the experiment: CLD_CYP3A4_48hr: CellzDirect (CLD) Gene Expression Assay for xenobiotic metabolism (CYP3A4) at 48 hours (AID 2283698). The procedure, abridged: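 Primary human hepatocytes from two donor preparations dosed daily for two days with multiple chemical concentrations, 0.2% DMSO vehicle. CYP3A4 mRNA at 48 h by quantitative nuclease protection assay, chemiluminescence, positive fit versus DMSO; cytotoxicity flagged morphologically.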

Records with an inconclusive call do not appear. Activity calls are given as the source filed them. Rule for the calls, unless noted: active = hit-call score of the fitted dose curve at least 0.9, where 1 is the maximum; inconclusive = response in the unintended direction; inactive = score below 0.9.

Chain of Glyceraldehyde-3-phosphate dehydrogenase (Homo sapiens) (P04406 whole entry, looked up): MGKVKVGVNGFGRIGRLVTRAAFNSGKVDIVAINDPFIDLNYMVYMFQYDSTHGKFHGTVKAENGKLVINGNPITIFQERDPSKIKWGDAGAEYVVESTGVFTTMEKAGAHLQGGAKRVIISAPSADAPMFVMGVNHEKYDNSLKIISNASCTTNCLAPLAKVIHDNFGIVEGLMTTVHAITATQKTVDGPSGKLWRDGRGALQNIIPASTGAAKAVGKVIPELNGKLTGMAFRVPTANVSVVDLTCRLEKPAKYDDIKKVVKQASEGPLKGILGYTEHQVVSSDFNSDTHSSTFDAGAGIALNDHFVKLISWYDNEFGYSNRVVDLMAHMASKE
Chain of Broad substrate specificity ATP-binding cassette transporter ABCG2 (Homo sapiens) (Q9UNQ0 whole entry, looked up): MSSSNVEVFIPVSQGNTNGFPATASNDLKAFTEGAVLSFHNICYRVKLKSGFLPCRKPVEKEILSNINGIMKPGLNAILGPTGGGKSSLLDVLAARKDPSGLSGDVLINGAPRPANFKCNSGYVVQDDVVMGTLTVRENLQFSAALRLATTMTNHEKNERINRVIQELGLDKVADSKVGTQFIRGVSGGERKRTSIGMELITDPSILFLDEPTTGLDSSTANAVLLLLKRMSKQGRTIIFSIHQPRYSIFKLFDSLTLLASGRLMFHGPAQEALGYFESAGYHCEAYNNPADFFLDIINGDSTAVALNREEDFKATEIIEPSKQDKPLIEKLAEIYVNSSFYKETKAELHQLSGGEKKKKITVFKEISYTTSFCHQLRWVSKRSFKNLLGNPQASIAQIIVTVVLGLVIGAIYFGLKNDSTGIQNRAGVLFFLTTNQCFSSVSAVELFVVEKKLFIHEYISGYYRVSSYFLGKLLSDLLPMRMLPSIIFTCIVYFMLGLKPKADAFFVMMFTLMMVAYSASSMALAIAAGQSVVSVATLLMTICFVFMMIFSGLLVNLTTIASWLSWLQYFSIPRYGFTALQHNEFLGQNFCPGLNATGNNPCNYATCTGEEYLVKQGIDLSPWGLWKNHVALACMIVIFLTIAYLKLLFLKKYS
Chain of Cytochrome P450 3A4 (Homo sapiens) (P08684 whole entry, looked up): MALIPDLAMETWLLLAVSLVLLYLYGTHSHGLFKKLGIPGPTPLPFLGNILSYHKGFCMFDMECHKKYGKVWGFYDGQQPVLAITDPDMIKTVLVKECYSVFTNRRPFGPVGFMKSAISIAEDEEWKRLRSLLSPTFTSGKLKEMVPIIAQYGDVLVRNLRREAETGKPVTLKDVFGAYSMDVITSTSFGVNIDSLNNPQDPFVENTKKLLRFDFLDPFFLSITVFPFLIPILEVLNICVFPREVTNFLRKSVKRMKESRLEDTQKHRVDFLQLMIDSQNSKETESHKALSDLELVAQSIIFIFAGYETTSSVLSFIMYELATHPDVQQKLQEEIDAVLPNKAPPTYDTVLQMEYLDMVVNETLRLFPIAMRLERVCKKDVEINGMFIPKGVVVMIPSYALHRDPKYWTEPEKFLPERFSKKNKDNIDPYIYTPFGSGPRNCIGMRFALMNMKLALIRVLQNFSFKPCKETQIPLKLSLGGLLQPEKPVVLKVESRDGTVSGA

With `CSC1=N[C@@](C)(c2ccccc2)C(=O)N1Nc1ccccc1`, the compound was called inactive in [1], in experiment [2], in [3], in experiment [4], in [6] and in experiment [7]. In addition, the compound was called inactive in experiment [8] and in experiment [9]. Moreover, the values for the concentration at half-maximal activity (AC50) in [5], in experiment [10] and in [11] were 1.16 µM (active), 30.1 µM (active) and 29.9 µM (active), respectively.

Take `CCOP(=S)(OCC)SCCSCC`: the outcome in experiment [1], in experiment [3], in experiment [8] and in experiment [14] was inactive. Moreover, the half-maximal activity concentration (AC50) (commonly the midpoint of the concentration-response curve, whichever way the signal moves) in experiment [12] was 24.6 µM (active); in experiment [13], 7.27 µM (active); in experiment [9], 4.17 µM (active); in experiment [15], 72.2 µM (active); in [10] it was 31.1 µM (active); in experiment [11], 34.3 µM (active).

With `CN(C)NC(=O)CCC(=O)O`, the result in experiment [1], in experiment [4], in experiment [13], in experiment [7], in [16] and in [8] was inactive. The compound was called inactive in experiment [9], in [14] and in [17].

Take `COP(=O)(OC)OC(Br)C(Cl)(Cl)Br` (stereo unspecified): the compound was classed as inactive in experiment [2], in experiment [4], in experiment [5], in [13], in experiment [7] and in experiment [8]. For the same compound, the call in experiment [9] and in [14] was inactive.

`CCOP(=S)(OCC)Oc1cc(C)nc(C(C)C)n1`: the compound was classed as inactive in [3], in experiment [8], in experiment [9], in experiment [14] and in experiment [17]. The AC50 in experiment [13] is 2.77 µM (active); in experiment [15] it was 79.1 µM (active); in experiment [10], 73.3 µM (active); in experiment [11], 75.2 µM (active).

`Nc1c(Cl)cc([N+](=O)[O-])cc1Cl`: the compound was classed as inactive in experiment [3], in experiment [7], in experiment [16], in experiment [8], in experiment [9] and in experiment [14]. The results for the half-maximal activity concentration (AC50) in [13] and in [18] were 4.29 µM (active) and 4.01 µM (active), respectively.

`CC[C@H](C)[C@H]1O[C@]2(C=C[C@@H]1C)C[C@@H]1C[C@@H](C/C=C(\C)[C@@H](O[C@H]3C[C@H](OC)[C@@H](O[C@H]4C[C@H](OC)[C@@H](NC)[C@H](C)O4)[C@H](C)O3)[C@@H](C)/C=C/C=C3\CO[C@@H]4[C@H](O)C(C)=C[C@@H](C(=O)O1)[C@]34O)O2`: the AC50 in experiment [3] was 0.336 µM (active); in experiment [14] it was 2 µM (active). In addition, the compound was called inactive in experiment [12], in [6], in [7] and in experiment [16].

For `Cc1cc(C2CC2)nc(Nc2ccccc2)n1`, the compound was classed as inactive in experiment [12], in experiment [19], in experiment [18], in experiment [8], in [9] and in experiment [14]. Also, the AC50 in experiment [13] was 3.97 µM (active).

With `CCc1cnc(C2=NC(C)(C(C)C)C(=O)N2)c(C(=O)O)c1` (stereo unspecified), the outcome in experiment [1], in [13], in experiment [6], in experiment [7], in experiment [16] and in experiment [8] was inactive. The result in experiment [9] and in experiment [14] was inactive.
